# Experimental data: PubChem BioAssay (NCI)
# The panel holds about 83,000 compounds, 20% with a hit somewhere; the sample as a whole holds those more often.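 96-well plates, one dose, 48 hours. Percent growth reported; active if below 10.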 Calls of active or inactive are those of the source.
# What was measured:
# Assay in all cases: NCI-60 one-dose screen, 48 h (100 = growth as untreated, 0 = no growth, -100 = all killed)
# Conditions in all cases: 10 µM
# HCT-15 colon = tested on: HCT-15 colon
# HT29 colon = tested on: HT29 colon
# SNB-75 CNS = tested on: SNB-75 CNS
# SNB-19 CNS = tested on: SNB-19 CNS
# U251 CNS = tested on: U251 CNS
# PC-3 prostate = tested on: PC-3 prostate
# SK-MEL-5 melanoma = tested on: SK-MEL-5 melanoma
# UACC-62 melanoma = tested on: UACC-62 melanoma
# LOX IMVI melanoma = tested on: LOX IMVI melanoma
# SK-MEL-28 melanoma = tested on: SK-MEL-28 melanoma
SMILES,growth (HCT-15 colon),growth (HT29 colon),growth (SNB-75 CNS),growth (SNB-19 CNS),growth (U251 CNS),growth (PC-3 prostate),growth (SK-MEL-5 melanoma),growth (UACC-62 melanoma),growth (LOX IMVI melanoma),growth (SK-MEL-28 melanoma)
CCN1CCN(CCC(=O)Nc2cccc(-n3cc(-c4ccncc4)c(-c4ccc(Cl)c(OC)c4)n3)c2)CC1,13.7% (inactive),-23.4% (active),9.22% (active),39.4% (inactive),-7.85% (active),16.5% (inactive),-3.03% (active),-17% (active),-47.5% (active),-52.3% (active)
OC[C@H]1OC([S-])[C@H](O)[C@@H](O)[C@@H]1O.[Au+] (stereo not given in full),87.8% (inactive),83.8% (inactive),98.8% (inactive),101% (inactive),61.7% (inactive),77.8% (inactive),68.5% (inactive),63.3% (inactive),50.3% (inactive),68.9% (inactive)
CN1CCN(C2=Nc3ccccc3Oc3ccc(Cl)cc32)CC1,103% (inactive),88.3% (inactive),59.5% (inactive),104% (inactive),102% (inactive),83.8% (inactive),96.7% (inactive),98.7% (inactive),103% (inactive),110% (inactive)
COc1cc(/C=C/c2cc(/C=C/c3ccc(O)c(OC)c3)n(C(=O)Nc3ccccc3Cl)n2)ccc1O,15% (inactive),-35% (active),-4.71% (active),15.5% (inactive),2.33% (active),6.54% (active),-23.8% (active),1.04% (active),1.22% (active),12.1% (inactive)
CN1CCN(CCC(=O)Nc2cccc(-n3cc(-c4ccncc4)c(-c4ccc(Cl)c(O)c4)n3)c2)CC1,39.3% (inactive),4.91% (active),24.5% (inactive),55% (inactive),32.4% (inactive),29.3% (inactive),24.2% (inactive),46.9% (inactive),15.7% (inactive),57.7% (inactive)
CCCCN(CCCC)C(=O)[C@H](CC)[C@@H]1CC[C@@H](C)[C@@H]([C@H](C)[C@@H](O)[C@@H](C)C(=O)[C@H](CC)C2O[C@]3(C=C[C@@H](O)[C@]4(CC[C@@](C)([C@H]5CC[C@](O)(CC)[C@H](C)O5)O4)O3)[C@H](C)C[C@@H]2C)O1 (stereo not given in full),-5.99% (active),7.79% (active),-12.4% (active),15.3% (inactive),13.9% (inactive),4.26% (active),-92% (active),12.2% (inactive),2.12% (active),39.8% (inactive)
NS(=O)(=O)Oc1ccc(-c2ccc3sccc3c2)cc1,103% (inactive),107% (inactive),97.3% (inactive),101% (inactive),88.8% (inactive),96.5% (inactive),95.9% (inactive),61.6% (inactive),95.2% (inactive),97.6% (inactive)
Nc1ccc(/C=N/Nc2ccnc3c(O)cccc23)c2cccnc12,26.1% (inactive),56.8% (inactive),69.9% (inactive),72.7% (inactive),4.7% (active),34.8% (inactive),82.3% (inactive),95.2% (inactive),-72.9% (active),90.9% (inactive)
O=C1/C=C/[C@@H](O)[C@@H]2C[C@@H](O)C[C@H]2/C=C/CCC[C@H](CCc2ccc(C(F)(F)F)cc2)O1,-3.05% (active),-36.7% (active),-13.5% (active),17.6% (inactive),12.1% (inactive),8.76% (active),-87.2% (active),6.89% (active),-71.8% (active),2.07% (active)
CC(C)N(CCOc1cccc(-c2nc3sccn3c2-c2ccnc(S(C)(=O)=O)n2)c1)C(C)C,81.8% (inactive),54.5% (inactive),78% (inactive),101% (inactive),83.8% (inactive),72.7% (inactive),3.97% (active),84.1% (inactive),84.3% (inactive),99.3% (inactive)
CC(=O)N[C@H](C(=O)N[C@@H](CCCNC(=N)N)C(=O)N[C@@H](CCCCN)C(=O)N[C@@H](CCCNC(=N)N)C(=O)N[C@]1(C)CCCCCC/C=C\CCC[C@@](C)(C(=O)N[C@@H](CCCNC(=N)N)C(=O)N[C@@H](CCC(=O)O)C(=O)N[C@@H](CC(C)C)C(=O)N[C@H](C(=O)N[C@@H](CCC(=O)O)C(N)=O)C(C)C)NC(=O)[C@H](CCC(N)=O)NC(=O)[C@H](CC(C)C)NC(=O)[C@H](CC(C)C)NC(=O)[C@H](CCCNC(=N)N)NC(=O)[C@H](CCCNC(=N)N)NC(=O)[C@H](CC(C)C)NC1=O)C(C)C,-10.8% (active),15.7% (inactive),2.79% (active),6.45% (active),-40.9% (active),-4.64% (active),-68.8% (active),-43.3% (active),29.4% (inactive),-29.7% (active)
CCC(=O)OC1CCC2C3CCC(=O)OC3C(C)(CCC(=O)O)CC12C (stereo not given),24.2% (inactive),4.42% (active),-1.91% (active),62.8% (inactive),28.3% (inactive),31.4% (inactive),-83.5% (active),45.9% (inactive),30.9% (inactive),59.8% (inactive)
O[C@@H]1CO[C@H]2[C@@H]1OC[C@@H]2O,102% (inactive),103% (inactive),91.1% (inactive),99.5% (inactive),108% (inactive),90% (inactive),116% (inactive),103% (inactive),97% (inactive),113% (inactive)
Cc1nn(-c2ccccc2)c2nc(Cl)c(C=O)c(-c3ccccc3)c12,94.8% (inactive),56.7% (inactive),106% (inactive),95.6% (inactive),92.8% (inactive),77.4% (inactive),87.1% (inactive),79.4% (inactive),86.9% (inactive),107% (inactive)
Cc1ccc(C(=O)/C=C/c2ccccc2)s1,107% (inactive),107% (inactive),106% (inactive),99.1% (inactive),95.8% (inactive),111% (inactive),99.9% (inactive),97.4% (inactive),79.1% (inactive),114% (inactive)
CCOC(=O)c1cocc1C(=O)O,103% (inactive),110% (inactive),83.3% (inactive),107% (inactive),103% (inactive),112% (inactive),104% (inactive),116% (inactive),103% (inactive),104% (inactive)
S=c1cnc2ccccc2[nH]1,102% (inactive),93.7% (inactive),86.5% (inactive),109% (inactive),95.5% (inactive),86.1% (inactive),97.6% (inactive),98.8% (inactive),94.3% (inactive),108% (inactive)
CNC(=O)c1cc(Oc2ccc3c(c2)sc2nc(-c4ccc(NC(=O)Nc5ccc(Cl)c(C(F)(F)F)c5)cc4)cn23)ccn1,71.4% (inactive),67.2% (inactive),66.6% (inactive),85.7% (inactive),61.9% (inactive),64% (inactive),86.6% (inactive),88% (inactive),76.1% (inactive),88.4% (inactive)
CC(=O)N[C@H](C(=O)N[C@@H](CCCNC(=N)N)C(=O)N[C@@H](CCCCN)C(=O)N[C@@H](CCCNC(=N)N)C(=O)NC(C(=O)N[C@@H](CC(C)C)C(=O)N[C@@H](CCCNC(=N)N)C(=O)N[C@@]1(C)CCC/C=C\CCC[C@@](C)(C(=O)N[C@@H](CCCNC(=N)N)C(=O)N[C@@H](CCC(=O)O)C(=O)N[C@@H](CC(C)C)C(=O)N[C@H](C(=O)N[C@@H](CCC(=O)O)C(N)=O)C(C)C)NC(=O)[C@H](CCC(N)=O)NC(=O)[C@H](CC(C)C)NC(=O)[C@H](CC(C)C)NC1=O)[C@@H](C)O)C(C)C (stereo not given in full),16.2% (inactive),26.9% (inactive),-16.4% (active),31.7% (inactive),-35.7% (active),-75.5% (active),-83.9% (active),-68.1% (active),33.2% (inactive),-37.7% (active)
COc1cc(-c2csc(NC(=O)Nc3ccc(Cl)c(C(F)(F)F)c3)n2)cc(OC)c1OC,10.5% (inactive),4.27% (active),-7.01% (active),13.2% (inactive),-9.73% (active),-0.311% (active),-79.9% (active),1.56% (active),-19.2% (active),15.3% (inactive)
NNC(=O)Oc1c(Cl)cc(Cl)cc1[N+](=O)[O-],99.2% (inactive),100% (inactive),106% (inactive),106% (inactive),97.5% (inactive),107% (inactive),103% (inactive),104% (inactive),98% (inactive),108% (inactive)
O=C(CCl)Nc1ccc(Cc2ccc(NC(=O)CCl)cc2)cc1,-39.7% (active),-39.1% (active),61.1% (inactive),26.3% (inactive),-85.7% (active),2.98% (active),-88.5% (active),-9.18% (active),-84.6% (active),5.21% (active)
